Data taken from PubChem BioAssay (NCATS).
Where “and” joins values, the source holds several entries; their conditions need not be identical. Equal entries are not always repeated. Results filed as inconclusive are left out. More than one record can exist for a structure, and the calls need not agree. Calls of active or inactive are those of the source. The call rests on the fitted dose curve; in most records, active means well fitted curve in the direction sought with a large enough effect; inconclusive means small, poorly fitted or top-dose-only effect, or another doubt; inactive means no such curve, though single readings can be large; an effect the other way counts as inactive or inconclusive.

How the values were obtained:
C33A = experiment: Primary qHTS to identify gynecologic anti-cancer compounds using libraries of approved drugs and bioactive compounds (AID 1345084); details: Gynecologic cancer cell panel viability, ATPlite luminescence, 48 h; series mostly up to 57.5 µM; further: nearly all actives have a fitted effect of over 55% in size
Method in brief: (§1)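 48 h compound exposure at 37 C, 5% CO2; five-point qHTS. ATPlite luminescence readout of cell ATP.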

Es-2 = experiment: as above; details: Gynecologic cancer cell panel viability, ATPlite luminescence, 48 h; series mostly up to 57.5 µM
Method in brief: as §1

HeLa = experiment: as above; details: Gynecologic cancer cell panel viability, ATPlite luminescence, 48 h; series mostly up to 57.5 µM
Method in brief: as §1

Hek293T = experiment: as above; details: Gynecologic cancer cell panel viability, ATPlite luminescence, 48 h, control line for the selectivity index; series mostly up to 57.5 µM
Method in brief: as §1

JEG-3 = experiment: as above; details: Gynecologic cancer cell panel viability, ATPlite luminescence, 48 h; series mostly up to 57.5 µM
Method in brief: as §1

PA-1 = experiment: as above; details: Gynecologic cancer cell panel viability, ATPlite luminescence, 48 h; series mostly up to 57.5 µM
Method in brief: as §1

Tov-21-G = experiment: as above; details: Gynecologic cancer cell panel viability, ATPlite luminescence, 48 h; series mostly up to 57.5 µM
Method in brief: as §1

[1] = Drug repurposing screens with cells derived from glioblastoma tumor samples (AID 1345199); details: GBM patient neurospheres viability, ATP luminescence, 48 h; further: nearly all actives have a fitted effect of over 40% in size
Method in brief: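 Primary testing used CD133+ neurospheres from four GBM patients, seven concentrations, 48 h exposure and ATP-based viability; confirmation added three slower-growing patient lines.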

CAOV3 = experiment: Primary qHTS to identify gynecologic anti-cancer compounds using libraries of approved drugs and bioactive compounds (AID 1345084); details: Gynecologic cancer cell panel viability, ATPlite luminescence, 48 h; series mostly up to 57.5 µM; further: nearly all actives have a fitted effect of over 55% in size
Method in brief: as §1

CASKI = experiment: as above; details: Gynecologic cancer cell panel viability, ATPlite luminescence, 48 h; series mostly up to 57.5 µM
Method in brief: as §1

OV90 = experiment: as above; details: Gynecologic cancer cell panel viability, ATPlite luminescence, 48 h; series mostly up to 57.5 µM
Method in brief: as §1

SKOV3 = experiment: as above; details: Gynecologic cancer cell panel viability, ATPlite luminescence, 48 h; series mostly up to 57.5 µM
Method in brief: as §1

Tov112D = experiment: as above; details: Gynecologic cancer cell panel viability, ATPlite luminescence, 48 h; series mostly up to 57.5 µM
Method in brief: as §1

MCC-13 = experiment: qHTS assay to identify novel small-molecules to repurpose for Merkel cell carcinoma treatment (AID 1296009); details: MCC and control cell lines, CellTiter-Glo viability, 72 h; series mostly up to 46 µM; further: nearly all actives have a fitted effect of over 60% in size
Method in brief: (§2)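 CellTiter-Glo luminescence after 72 hr compound exposure at 37 degree celsius gave cell viability. Libraries NPC and MIPE were run as 8- and 11-point dose responses; RLUs normalized to DMSO (negative) and no-cell (cytotoxicity) controls.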

MCC-26 = experiment: as above; details: MCC and control cell lines, CellTiter-Glo viability, 72 h; series mostly up to 46 µM
Method in brief: as §2

NIH3T3 = experiment: as above; details: MCC and control cell lines, CellTiter-Glo viability, 72 h; at 44.8 µM (top of the series) unless noted
Method in brief: as §2

UISO = experiment: as above; details: MCC and control cell lines, CellTiter-Glo viability, 72 h; series mostly up to 46 µM
Method in brief: as §2

WaGa = experiment: as above; details: MCC and control cell lines, CellTiter-Glo viability, 72 h; series mostly up to 46 µM
Method in brief: as §2

MKL-1 = experiment: as above; details: MCC and control cell lines, CellTiter-Glo viability, 72 h; series mostly up to 46 µM
Method in brief: as §2

MKL-2 = experiment: as above; details: MCC and control cell lines, CellTiter-Glo viability, 72 h; series mostly up to 46 µM
Method in brief: as §2

[2] = at 45.9 µM (top of the series), tumour line B
[3] = at 45.9 µM (top of the series), tumour line D
On the % scale 0 is the no-effect control and ±100 the full control effect; potency means the concentration at half of the fitted maximal effect.

CC[C@H](O)C(C[C@H](C)N(C)C)(c1ccccc1)c1ccccc1
inactive: Potency (C33A) | Potency (Es-2) | Potency (HeLa) | Potency (Hek293T) | Potency (JEG-3) | Potency (PA-1) | Potency (Tov-21-G) | activity, negative = cell killing ([1]; at 108 µM (top of the series), tumour line B) -29.7%
active: Potency ([1]; tumour line A) 44.7 µM | Potency ([1]; tumour line D) 70.8 µM

C[C@]12CC[C@H](O)CC1=CC[C@@H]1[C@@H]2CC[C@]2(C)C(=O)CC[C@@H]12
inactive: Potency (C33A) | Potency (CAOV3) | Potency (CASKI) | Potency (Es-2) | Potency (Hek293T) | Potency (JEG-3) | Potency (OV90) | Potency (PA-1) | Potency (SKOV3) | Potency (Tov-21-G) | Potency (Tov112D) | activity, negative = cell killing [1, 2] -4.02%
active: Potency (HeLa) 14.1 µM | Potency ([1]; tumour line A) 22.4 µM

CC(C)[N+](C)(CCC(C(N)=O)(c1ccccc1)c1ccccc1)C(C)C
active: Potency (WaGa) 23.7 µM
inactive: Potency (MCC-13) | Potency (MCC-26) | outcome (NIH3T3) | Potency (UISO) | Potency (CAOV3) | Potency (CASKI) | Potency (Es-2) | Potency (HeLa) | Potency (Hek293T) | Potency (JEG-3) | Potency (PA-1) | Potency (SKOV3) | Potency (Tov-21-G) | Potency (Tov112D) | activity, negative = cell killing ([1]; at 21.2 µM (top of the series), tumour line B) -18% | activity, negative = cell killing ([1]; at 21.2 µM (top of the series), tumour line D) -25.8%

C[C@@H]1C[C@@H]([C@H](O)CC2CC(=O)NC(=O)C2)C(=O)[C@@H](C)C1
active: Potency (MCC-13) 944 nM and 4.69 µM | Potency (MKL-1) 1.66 µM | Potency (MKL-2) 2.09 µM | Potency (UISO) 1.06 µM and 1.18 µM | Potency (WaGa) 5.9 µM | Potency (Es-2) 0.794 µM | Potency (Hek293T) 0.501 µM | Potency (OV90) 0.631 µM | Potency (PA-1) 0.708 µM | Potency (SKOV3) 2.82 µM | Potency (Tov-21-G) 0.501 µM | Potency (Tov112D) 0.562 µM
inactive: Potency (JEG-3)

c1ccc2c(c1)Sc1ccccc1N2CC1CN2CCC1CC2 (centres undefined)
active: Potency (MKL-1) 23.7 µM | Potency (MKL-2) 11.9 µM | Potency (UISO) 26.6 µM | Potency (Es-2) 35.5 µM | Potency (Hek293T) 31.6 µM | Potency (OV90) 28.2 µM | Potency (SKOV3) 28.2 µM

COc1ccc2c(C(=O)c3ccc(Cl)cc3)c(C)n(CC(=O)O)c2c1
active: Potency (UISO) 26.6 µM
inactive: Potency (C33A) | Potency (CAOV3) | Potency (CASKI) | Potency (Hek293T) | Potency (JEG-3) | Potency (OV90) | activity, negative = cell killing [1, 2] -15.8% | activity, negative = cell killing [1, 3] -19.1%

C[C@@H]1O[C@@H](O[C@@H]2C=C3CC[C@@H]4[C@H](CC[C@]5(C)[C@@H](c6ccc(=O)oc6)CC[C@]45O)[C@@]3(C)CC2)[C@H](O)[C@H](O)[C@H]1O
inactive: Potency (JEG-3)
active: Potency (MCC-13) 3.3 nM | Potency (MKL-1) 0.0094 µM | Potency (MKL-2) 0.0084 µM | Potency (UISO) 0.0038 µM | Potency (WaGa) 0.0027 µM

CC#C[C@]1(O)CC[C@H]2[C@@H]3C[C@H](C)C4=CC(=O)CC[C@]4(C)[C@H]3CC[C@@]21C
inactive: Potency (MCC-13) | Potency (MCC-26) | Potency (MKL-1) | Potency (UISO) | Potency (C33A) | Potency (CASKI) | Potency (Es-2) | Potency (Hek293T) | Potency (Tov-21-G) | Potency (Tov112D)
active: Potency (HeLa) 6.31 µM | Potency (PA-1) 25.1 µM

CN(C)C(=S)SSC(=S)N(C)C
inactive: Potency (CASKI) | Potency (HeLa)
active: Potency (MCC-26) 0.299 µM | Potency (MKL-1) 0.596 µM | Potency (MKL-2) 0.596 µM | Potency (UISO) 0.211 µM | Potency (WaGa) 0.668 µM | Potency (C33A) 1.26 µM | Potency (SKOV3) 1.58 µM | Potency (Tov112D) 12.6 µM | Potency ([1]; tumour line A) 35.5 µM | Potency ([1]; tumour line B) 35.5 µM

CCC1(c2cnc[nH]2)Cc2ccccc2C1
inactive: activity, negative = cell killing [1, 3] -24.8%

C#C[C@]1(O)CC[C@H]2[C@@H]3CCC4=CC(=O)CCC4=C3C=C[C@@]21CC
active: Potency ([1]; tumour line A) 10 µM
inactive: Potency (MCC-13) | Potency (MCC-26) | Potency (MKL-1) | Potency (C33A) | Potency (CAOV3) | Potency (CASKI) | Potency (Es-2) | Potency (HeLa) | Potency (Hek293T) | Potency (JEG-3) | Potency (OV90) | Potency (PA-1) | Potency (SKOV3) | Potency (Tov-21-G) | Potency (Tov112D) | activity, negative = cell killing [1, 2] -22.9% | activity, negative = cell killing [1, 3] -22%
